ssDAF12 agonist: activators of S. stercoralis DAF-12 nuclear receptor; HEK293 ssDAF-12/GRIP1 lit1-tk-luc reporter, luminescence; % of 3 µM dafachronic acid response; activation, % at 6.8 µM; 370,000 compounds, 1% hits; AID 652126;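 active = activation above the mean over all tested compounds plus 3 SD, cut at about 0.9% in these data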
DAX1 inh-1: inhibits human nuclear receptor DAX1 | P51843 | HEK293 Gal4-DAX1 luciferase reporter, luminescence | inhibition, % at 6.75 µM | 340,000 compounds, 0.99% hits;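 active = inhibition above the mean over all tested compounds plus 3 SD, cut at about 4.2% in these data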;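 also: inhibition shows as a rise in luminescence from relieved DAX1 repression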
Target sequence (P51843 207-470 limits assumed): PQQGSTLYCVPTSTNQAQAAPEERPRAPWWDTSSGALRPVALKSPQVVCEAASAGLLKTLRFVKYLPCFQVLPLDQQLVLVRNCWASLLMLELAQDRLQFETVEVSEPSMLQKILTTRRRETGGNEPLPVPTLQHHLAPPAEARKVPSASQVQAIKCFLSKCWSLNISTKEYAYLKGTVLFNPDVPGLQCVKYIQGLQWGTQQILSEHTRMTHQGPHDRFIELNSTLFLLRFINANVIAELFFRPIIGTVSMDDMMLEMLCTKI
DAX1 inh-2: DAX1 (NR0B1) inhibition, primary screen. HEK293T StAR-luciferase reporter, SF-1/DAX-1 repression relief. inhibition, % at 6.8 µM. 370,000 compounds, 1.1% hits;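 active = inhibition above the mean over all tested compounds plus 3 SD, cut at about 3.6% in these data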;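 also: higher inhibition means more luminescence from relief of DAX-1 repression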
hcDAF12 agonist: activators of H. contortus DAF-12 nuclear receptor; 370,000 compounds, 1.4% hits; activation, % at 6.8 µM; HEK293 hcDAF-12 lit1-tk-luc reporter, luminescence; 0% DMSO, 100% Δ7-dafachronic acid;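 active = activation above the mean of all tested compounds plus 3 SD, cut at about 5.5% in these data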
hgDAF12 agonist: agonists of H. glycines DAF-12 nuclear receptor; 370,000 compounds, 1.8% hits; activation, % at 6.8 µM; AID 687014; HEK293 GAL4-hgDAF12 UAS-luciferase reporter, agonist luminescence; normalized to butyrate control;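 active = activation above a cutoff set at the mean of all screened compounds plus 3 SD, cut at about 10% in these data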
Each line names hits and unclear results; the compound was inactive in the other large screens. Rows were chosen to be rich in hits. Some 4.1% of all compounds tested hit in one or more screens of this group.

CN1CCN(Cc2coc3c(Cl)cc(Cl)cc3c2=O)CC1	ssDAF12 agonist 1.3
COc1ccc2cc(-c3cccnc3)ncc2c1	hgDAF12 agonist 11
Cc1ccccc1Cn1c(=O)n(-c2ccccc2)c(=O)c2ccc(C(=O)NCc3ccco3)cc21	DAX1 inh-1 4.6
Cc1ccc(Cc2c(-c3cccc(Br)c3)nc3ccc(C)cn23)cc1	hgDAF12 agonist 11.8 (no result: DAX1 inh-1)
O=C(CSc1cn[nH]n1)Nc1nc2ccccc2s1	hcDAF12 agonist 6.0
CCN(C(=O)CSc1nnnn1-c1ccc(Cl)cc1)C1CCS(=O)(=O)C1 (centres undefined)	DAX1 inh-2 4.0
O=C(Nc1ccc(NC(=O)C2CCCCC2)nc1)c1ccccn1	hgDAF12 agonist 12
CC(C)=CCN1C(=O)[C@]2(OCCC=C[C@H]2C)c2c(Br)cccc21	none (no result: DAX1 inh-1)
COC(=O)C(Cc1c[nH]c2ccccc12)NC(=O)C(=O)c1c[nH]c2ccccc12 (centres undefined)	hcDAF12 agonist 5.9
CCOC(=O)CC(=O)c1sc2c(c1N)c(=O)[nH]c(=O)n2-c1ccc(OC)cc1	DAX1 inh-1 4.3
C=CCNc1nc(Nc2ccc(OC)cc2)nc(OC)n1	none
CC(OC(=O)CNC(=O)C1CCCCC1)C(=O)NCc1ccccc1 (centres undefined)	ssDAF12 agonist 1.6
COC(=O)c1ccc2c(c1)NC(=O)C(N(CC(C)C)CC(C)C)S2 (centres undefined)	DAX1 inh-1 5.1
COc1ccccc1Cc1c(-c2cccc(Br)c2)nc2ccc(C)cn12	ssDAF12 agonist 1.2, hgDAF12 agonist 12.1 (no result: DAX1 inh-1)
Cc1ccc(Nc2nnc(SCC(=O)Nc3ccccc3[N+](=O)[O-])s2)cc1	none
COc1ccc(CNCC#Cc2ccc(C)cc2)c(OC)c1	none (no result: DAX1 inh-1)
Cc1cccc(C(=O)OCC(=O)N2CCc3ccccc3C2)c1O	none
Cc1ccc(CN2CCC(CNC(=O)Nc3ccccc3F)CC2)cc1	DAX1 inh-1 4.4
CCOC(=O)c1[nH]c2c(c1C)C(=O)CC(c1ccco1)C2 (centres undefined)	DAX1 inh-2 7.0
Cc1occc1C(=O)NC1CCCCCC1	none
C=CCn1c(COc2ccc(C)cc2)nnc1SCC(=O)c1ccc(-c2ccccc2)cc1	none (no result: DAX1 inh-1)
COc1ccc(-c2noc(CCC(=O)N3CCC(c4cc(C)ccc4C)CC3)n2)cc1	ssDAF12 agonist 3.0
O=c1cc(-c2ccccc2)c2ccc(O)cc2o1	none
COc1ccc(-c2c(C#Cc3ccc(N(C)C)cc3)c3ccccc3n2C)cc1	hcDAF12 agonist 5.8
Cc1ccccc1CN1CCCCC(NC(=O)C2CCCCC2)C1=O (centres undefined)	none (no result: DAX1 inh-1)
C/C(=N\N1C(=O)c2ccccc2NC1c1ccccc1)c1ccccc1O (centres undefined)	DAX1 inh-2 3.8
CC(OC(=O)c1cc[n+]([O-])cc1)C(=O)NCc1ccccc1 (centres undefined)	DAX1 inh-1 4.7
O=C1C[C@H](C(=O)Nc2ccc(Cl)cc2)[C@@H](c2ccccc2)O1	none (no result: DAX1 inh-1)
CCCCCCn1cc(CN2CC(N3CCN(C)CC3)CS2(=O)=O)nn1 (centres undefined)	none (no result: DAX1 inh-1)
CS(=O)(=O)c1nsc2nc(=O)c(/C=C3\C=Nc4ccccc43)c(N)n12	ssDAF12 agonist 1.0
O=C(Nc1cccc(C(F)(F)F)c1)Nc1nnc([C@@H]2C[C@H](O)[C@@H](CO)O2)s1	hgDAF12 agonist 10.5 (no result: DAX1 inh-1)
COc1ccc(/C=C2\SC(=O)N(CC(=O)Nc3ccc(O)cc3)C2=O)cc1OC	none
O=c1[nH]c2ccccc2nc1/C=C/c1ccccc1	hcDAF12 agonist 6.4, hgDAF12 agonist 12
COc1cccc(/C=C(/C#N)c2nc3ccccc3[nH]2)c1OC(C)C(=O)O (centres undefined)	ssDAF12 agonist 1.0, DAX1 inh-1 7.0
CCOC(=O)C1=C(C(=O)OCC)C2N(Cc3ccc(C#N)cc3)c3ccccc3[C@@]23C[C@@H](C(=O)OC)N(S(=O)(=O)c2ccc(C)cc2)C3=N1 (some centres undefined)	none (no result: DAX1 inh-1)
COCc1[nH]nc2c1C(c1ccc(F)cc1)N(c1ccc(OC)cc1)C2=O (centres undefined)	none (no result: DAX1 inh-1)
COc1cccc(NC(=O)Nc2cccc(C)n2)c1	hgDAF12 agonist 12
CCOc1ccc(NC(=O)CN2C(=O)c3cccc4cccc2c34)cc1	hgDAF12 agonist 12 (no result: DAX1 inh-1)
COc1ccc(C(=O)c2ccc(Br)cc2)cc1	none
CC1CCCC(NCC(=O)Nc2ccc(C(N)=O)cc2)C1C (centres undefined)	ssDAF12 agonist 1.7
Cc1ccc(C(=O)N2CCN(c3ccccc3)CC2)cc1C	none
CCCCN(C(C)=O)c1ccc2c(c1)C1CC2CCN1C(=O)OCc1ccccc1 (centres undefined)	none
CC(C)NC(=O)Cn1c(-c2cncs2)nc2ccccc21	none (no result: DAX1 inh-1)
CN(C)C(/C=C/Nc1cccc([N+](=O)[O-])c1)=C(C#N)C#N	none
COc1cc(/C=N/NC(=O)CN2CCCCC2)ccc1OCc1ccc(Br)cc1	hgDAF12 agonist 11.8
COc1ccc(OC)c(C=Nc2ccccc2-c2nc3ccccc3[nH]2)c1	hgDAF12 agonist 12.3
Cn1c2ccccc2n2c(=O)c(Cl)c(-c3ccccc3)c(C#N)c12	none
O=C(OCc1ccccc1)[C@H](Cc1ccccc1)NC(=O)[C@@H]1CC=C[C@@H]2CCN(C3CCCCC3)C(=O)[C@@H]21	none (no result: DAX1 inh-1, DAX1 inh-2)
O=C(Oc1ccc2c(-c3ccccc3)cc(=O)oc2c1)c1cccs1	DAX1 inh-1 4.4
Oc1ccc(-c2csc(Nc3ncccn3)n2)cc1O	none
CCC(CO)Nc1cccc2c1S(=O)(=O)N(Cc1cn(Cc3cccc(F)c3)nn1)Cc1ccccc1O2 (centres undefined)	none (no result: DAX1 inh-1)
Cn1c(=O)c(C(=O)NCCc2ccccc2)c(O)c2ccccc21	ssDAF12 agonist 1.7, hcDAF12 agonist 6.3
COc1ccc(NC(=O)Nc2ccc3c(c2)C(=O)N([C@H](C)CO)C[C@H](C)[C@@H](CN(C)S(=O)(=O)c2ccc(OC)cc2)O3)cc1	DAX1 inh-1 6.4
CCCCNC(=O)O[C@H]1CC[C@@]23CCCN2C(=O)CCC[C@H]3[C@H]1CCC	none (no result: DAX1 inh-1, DAX1 inh-2)
O=C(CSc1ncccn1)NCc1ccc(Cl)cc1	none
CN1C(=O)[C@@]2(O[C@H]3C=CC=CN3C3=C2C(=O)CCC3)c2cccc(Br)c21	ssDAF12 agonist 0.9 (no result: DAX1 inh-1)
Fc1cccc(NCc2cn3ccccc3n2)c1	hgDAF12 agonist 11.2
O=C(Cc1ccccc1[N+](=O)[O-])NCc1ccc(Cl)cc1Cl	hgDAF12 agonist 11.6
CC(=O)C1=C(C)NC(SCC(=O)c2ccc(F)cc2)=C(C#N)C1CC(C)C (centres undefined)	hgDAF12 agonist 12
Cc1ccc(C2N=C(N)Nc3nc4ccccc4n32)cc1 (centres undefined)	none
Cc1ccc2nc(CCc3ccc(N)cc3)[nH]c2c1	hgDAF12 agonist 11
N#Cc1cccnc1Nc1ccc(Cl)cc1	none
N#Cc1ccccc1N1CCN(C(=O)C2CCN(c3ncnc4c3sc3cccc(F)c34)CC2)CC1	none (no result: DAX1 inh-1)
C[N+]1=C(N)NC2=C3CCCCC3n3c(=O)n(-c4ccccc4)c(=O)n3C2C1 (centres undefined)	none (no result: DAX1 inh-1)
O=[N+]([O-])c1ccc(OCCCCCN2CCOCC2)cc1	DAX1 inh-1 5.0
O=C1Nc2ccccc2C12OCCO2	none
O=c1c2ccccc2oc2ccc(NCCCn3ccnc3)cc12	ssDAF12 agonist 1.8, DAX1 inh-2 4.0, hgDAF12 agonist 11
Cc1ccc(CSc2nnc(-c3cc(-c4ccc(F)cc4)n[nH]3)n2N)cc1	none (no result: DAX1 inh-1)

From PubChem BioAssay
